The sample as a whole holds a higher share of hits than the screen did.
GIRK2 act: GIRK2 channel activators by thallium flux. P48051. HEK293 GIRK2/NPY4 cells, thallium flux fluorescence. activation (% efficacy), % for hits at 37.5 µM. 34,000 tested, under 10 active. AID 1259324;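 active = primary screen hit, no activity in plain HEK293 cells, and in GIRK2-only cells above 5% efficacy rising with concentration; inactive = the rest, including fluorescent compounds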;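 note: efficacy is normalized control-subtracted fluorescence 15 s after thallium addition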
Target sequence (P48051 whole entry, looked up): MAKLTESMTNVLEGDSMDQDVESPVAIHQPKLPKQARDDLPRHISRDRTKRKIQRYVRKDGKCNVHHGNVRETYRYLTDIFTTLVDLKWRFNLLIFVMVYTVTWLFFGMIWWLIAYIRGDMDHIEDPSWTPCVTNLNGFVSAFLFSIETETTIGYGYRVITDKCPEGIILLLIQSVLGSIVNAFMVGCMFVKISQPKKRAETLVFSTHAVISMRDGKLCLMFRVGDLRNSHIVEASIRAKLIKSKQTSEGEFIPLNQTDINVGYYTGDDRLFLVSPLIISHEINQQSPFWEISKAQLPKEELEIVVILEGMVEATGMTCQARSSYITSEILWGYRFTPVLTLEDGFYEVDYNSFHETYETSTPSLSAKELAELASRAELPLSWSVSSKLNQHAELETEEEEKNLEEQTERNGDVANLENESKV
GluA2 TARP mod: modulators of AMPA receptor GluA2-stargazin complexes; calls only at 30 µM; HEK293 GluA2+stargazin, membrane potential dye (FDSS), glutamate EC50; hits were called plate by plate, in both directions; hit rate 3.5% among 40,000;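 active = any of four per-well response measures lying three or more SD from its plate-wide compound average, in either direction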
Starred values were filed as active, the others as inactive; i = inactive; · = no result shown; + = active, no number.

SMILES	GIRK2 act	GluA2 TARP mod
Cc1cc(NC(=O)Cn2c(C)cc(C)c(S(=O)(=O)c3ccccc3)c2=O)ccc1Br	i	i
CCSc1ccccc1C(=O)NCC1(c2ccc(OC)cc2)CCCC1	i	+
Cc1ccnc(NC(=O)Cc2cc(-c3ccccc3F)on2)c1	i	+
COc1ccc(S(=O)(=O)CCCC(=O)Nc2nc3ccc([N+](=O)[O-])cc3s2)cc1	i	+
CCOc1ccc(NC(=O)c2ccc(=O)n(Cc3cccc([N+](=O)[O-])c3)c2)cc1	i	i
CCc1ccc(OCC(=O)NCCC2=CCCCC2)cc1	i	+
O=C(CN1CCC(c2cccs2)CC1)Nc1ccc(Br)cc1	i	·
Cn1cccc1CN(C(=O)c1ccc2nsnc2c1)C1CC1	i	·
CSc1ccccc1C(=O)NCc1n[nH]c(=O)c2ccccc12	i	i
COc1ccc(S(=O)(=O)CC(=O)Nc2nnc(-c3ccccc3OC)o2)cc1	i	i
CSc1ncccc1C(=O)N1CCC(CNC(=O)c2ccccc2F)CC1	i	+
O=C1c2ccccc2C(O)(Cc2ccccc2)N1CCCN1CCOCC1 (stereo not drawn)	·	i
CCCCc1ccc(N/C=C(\C#N)C(=O)NCc2ccccc2)cc1	i	i
Cc1cc(NC(=O)C2CCCN2S(=O)(=O)c2ccc(Cl)s2)n(C(C)C)n1 (stereo not drawn)	i	i
COc1ccc(C(=O)COc2ccc3c(c2)O/C(=C\c2cc(OC)c(OC)c(OC)c2)C3=O)cc1	·	i
O=C(c1ccco1)N1CCC(Cn2cccn2)CC1	i	i
CCCn1c(=O)c2c(nc(-n3nc(C)cc3C)n2Cc2ccc(OC)cc2)n(C)c1=O	·	i
COc1ccc(NC(=O)CSc2nnc(-c3ccc(OC)c(OC)c3)n2N)c(OC)c1	i	i
Cc1cc(C)c2c(n1)nn1c(NCCN(C)C)cc(C)nc21	i	+
Cc1ccc(C(=O)N2CCN(c3ccc(-c4cccnc4)nn3)CC2)cc1	i	i
CCc1ccc(S(=O)(=O)Nc2ccc3c(c2)CCCN3C(=O)c2ccccc2)cc1	·	i
O=C(c1ccc2c(c1)OCCO2)N(Cc1ccncc1)c1nc2c(F)cccc2s1	i	i
Cc1csc(C(=O)NCC2CCN(C(=O)c3cc4ccccc4o3)CC2)c1	i	+
O=C(NCc1cccs1)Nc1ccc(Cl)c(N2CCCS2(=O)=O)c1	i	i
Cc1ccc(Nc2nc(C(=O)N3CCN(c4ncccn4)CC3)cs2)c(C)c1	i	i
SMILES	GIRK2 act	GluA2 TARP mod
Cn1c(-c2ccccn2)nn(CCNC(=O)C2(c3ccc(Cl)cc3)CCCC2)c1=O	i	+
Cc1cc(C)n(-c2nc3c(c(=O)n2CC(=O)N(C)c2ccccc2)CCC3)n1	i	i
Cc1ccc([N+](=O)[O-])cc1S(=O)(=O)NC1CC(C)(C)NC(C)(C)C1	·	+
COc1ccccc1-c1c(C)oc2cc(OCC=C(C)C)ccc2c1=O	·	+
O=C(CN1C(=O)c2ccccc2S1(=O)=O)Nc1nc2ccc([N+](=O)[O-])cc2s1	i	i
Cc1cc(C)cc(N2CC(c3nc4ccccc4n3Cc3ccccc3)CC2=O)c1 (stereo not drawn)	·	i
O=C(Cc1cccs1)N1CCN(c2ccc(-c3ccccn3)nn2)CC1	i	+
COc1ccccc1NC(=O)CSc1ccc(-c2cc(OC)c(OC)c(OC)c2)nn1	i	i
CCN(C1CCCCC1)S(=O)(=O)c1ccc(C(=O)Nc2ncnc3sccc23)cc1	i	+
CCOC(=O)N1CCC(NS(=O)(=O)CCCOc2cccc3c2OC(C)(C)C3)CC1	i	·
CC(O)(CNC(=O)Nc1ccc(Cl)c(Cl)c1)c1ccc2c(c1)OCO2 (stereo not drawn)	i	+
COc1ccc(-c2c(C)nn3c(N4CCOCC4)cc(C)nc23)cc1OC	i	i
COc1ccc(C(=O)Nc2cc3c4c(c2)CCC(=O)N4CCC3)cc1	i	i
CSc1ccccc1NC(=O)c1ccc(=O)n(Cc2ccccc2F)c1	i	i
O=C(Cc1cc(-c2ccc(Cl)cc2)on1)NCCCN1CCOCC1	i	i
CCOc1ccc(OCC)c(S(=O)(=O)NCCn2nc(-c3ccc(OC)cc3)ccc2=O)c1	·	+
Cc1ccnc(Nc2ccc(NCCNC(=O)c3ccc(F)cc3)nn2)c1	i	i
COc1ccc(NC(=O)C(C)Sc2nnnn2-c2ccc(OC)cc2)cc1 (stereo not drawn)	·	i
NC(=O)CSc1nc(-c2ccccc2)c(NC(=O)c2ccccc2Cl)s1	i	i
O=C(c1cccc2[nH]ccc12)N1CCN(c2cc(-c3ccccc3)[nH]n2)CC1	i	·
Cc1nc(SCc2nc(-c3ccccc3Cl)no2)[nH]c(=O)c1CCO	·	i
CCCCn1c(=O)c2c(nc3n2CC(C)CN3c2ccccc2OC)n(C)c1=O (stereo not drawn)	·	i
CC1CCN(C(=O)CSc2nnc3ccc(-c4ccco4)nn23)CC1	i	i
Cc1cc(C)nc(SCC(=O)N2CCOCC2)n1	i	i
Cc1c(C)n2c3c(=O)n(CC(N)=O)c(=O)n(C)c3nc2n1-c1ccc(Br)cc1	·	i
SMILES	GIRK2 act	GluA2 TARP mod
Cc1cc(N2CCOCC2)nc(N2CCN(C(=O)c3cnccn3)CC2)n1	i	+
COc1ccc(Cl)cc1S(=O)(=O)Nc1ccc2c(c1)N(C(=O)C(C)(C)C)CC2	i	+
O=C(CCCS(=O)(=O)c1ccccc1)Nc1ccccc1Oc1ccccc1	i	i
O=C(Cn1cnc2nc(N3CCCC(C(=O)NC4CC4)C3)sc2c1=O)Nc1ccc2c(c1)OCO2 (stereo not drawn)	i	·
Nc1ccc(C(=O)Nc2ccc(Cl)cc2)cc1	i	i
Cc1cccnc1NC(=O)c1ccc(=O)n(Cc2cccc([N+](=O)[O-])c2)c1	i	+
Cc1ccccc1-n1c(C)c(C)n2c3c(=O)n(CC(=O)OCc4ccccc4)c(=O)n(C)c3nc12	·	i
CCCN1C(=O)C2C(c3ccc(O)cc3)NN(Cc3ccccc3)C2C1=O (stereo not drawn)	·	i
CCc1ccc(S(=O)(=O)NCC2CCN(C3CCCC3)CC2)s1	i	+
COc1cccc2cc(C(=O)NCC3CCN(c4ncccn4)CC3)c(=O)oc12	i	+
CN(C1CCCC1)S(=O)(=O)c1ccc(C(=O)Nc2ncnc3sccc23)cc1	·	i
COc1ccc(C(CNC(=O)C2CCCCC2)N2CCOCC2)cc1 (stereo not drawn)	·	+
COc1ccc(S(=O)(=O)CCC(=O)Nc2cc(C)cc(C)c2)cc1	i	i
Cn1c(=O)[nH]c(=O)c2c1nc(N1CCN(CC(N)=O)CC1)n2Cc1ccccc1	·	+
O=C(CSc1nc(=O)n(CCCO)c2c1CCC2)N1CCc2ccccc21	i	+
CCS(=O)(=O)N1CCCc2cc(NC(=O)Nc3ccc(OC)cc3)ccc21	i	i
O=S(=O)(NCCC(O)c1cccs1)c1ccc(Br)s1 (stereo not drawn)	i	i
COc1ccc(NC(=O)C2CN(c3nc4c(C(F)(F)F)cccc4s3)C2)cc1OC	i	i
Cc1cc(C)cc(OC(C)C(=O)N2CCN(c3ccc4nncn4n3)CC2)c1 (stereo not drawn)	i	i
COc1ccc(CCNC(=O)Cn2ncn3nc4c(c3c2=O)CCCC4)cc1OC	i	·
O=C(Nc1nc(-c2cccnc2)cs1)C1CCN(S(=O)(=O)c2ccc(Cl)s2)CC1	·	+
CSc1ccccc1C(=O)Nc1ccc2c(c1)CN(C(=O)c1ccco1)CC2	i	i

Assay outcomes deposited in PubChem by several laboratories.
